Broadly, the inhibition is the relative decrease from the control value, in per cent.

Each structure is given as a SMILES string. Where “and” joins values, the source holds several entries; their conditions need not be identical. Equal entries are not always repeated. Hit rate of the full screen: of about 300,000 compounds, about 3,200 (1.1%) were called active. What follows is part of a selection rich in actives, with near analogues and random picks from the rest. Unmarked numbers belong to inactive results. No stated cut-off is given here; in the data, active means inhibition above about 75%; inconclusive means no clear call, values can overlap the other calls; inactive means below that; tested in HMLE shEcad cells.

This test can be described thus: growth suppression of cancer stem-like cells – cell-based, luminescence, primary screen (AID 2717). The following applies: cancer stem cell-like cells viability, at 7.5 µM, active compounds read high.
Turning to `COCC(=O)Nc1c(I)c(C(=O)NCC(O)CO)c(I)c(C(=O)N(C)CC(O)CO)c1I` (configuration not stated), the inhibition was 10.5%.
For `CCCCC(=O)Nc1nc(C)c(-c2csc(Nc3ccc(Cl)cc3)n2)s1`, the inhibition was 63.1%.
With `COc1cc2c(-c3ccc4c(c3)OCO4)c(-c3ccsc3)oc(=O)c2cc1OC` the figure was 8.35%.
As to `Cc1csc(=O)n1CC(=O)Nc1ccc(S(C)(=O)=O)cc1`, the inhibition was -16.8%.
As for `O=C(COCc1cc(-c2ccc3c(c2)OCO3)on1)N1CCN(c2cccc(Cl)c2)CC1`, the inhibition was 36.2%.
Turning to `N#Cc1c(-c2ccccc2)nc(SCc2cccc(C(F)(F)F)c2)[nH]c1=O`, the inhibition was 105% (active).
The figure for `C/C(N)=C(/C#N)C(=O)COC(=O)c1cc(-c2cccc(Br)c2)nc2ccccc12` is 21.7%.
On to `CC(C)(C)OC(=O)C[C@@H]1C/C=C\C[C@@H](CC(=O)NCCO)C(=O)N[C@H](Cc2c[nH]c3ccccc23)COC1=O`, for which the inhibition was -11.3%.
As to `O=C(c1cccc(Cl)c1)N1CCN(Cc2ccccc2)CC1`, the inhibition was -14.8%.
In the case of `Oc1ccc(/C=N/Nc2nc(-c3ccccc3F)nc3ccccc23)c(O)c1`, the inhibition is 123% (active).
For `O=C(Nc1ccncc1)c1ccc(Cl)c([N+](=O)[O-])c1`, the inhibition is 2.54%.
With `C[C@H](CO)N1C[C@H](C)[C@H](CN(C)C(=O)Nc2ccc(C(F)(F)F)cc2)Oc2c(NC(=O)c3ccncc3)cccc2C1=O` the figure was 6.77%; with `COc1ccccc1OCc1nc2ccccc2s1`, 5.53%; with `COc1ccccc1N1CCN(C(=O)CSc2nnc(-c3ccoc3C)o2)CC1`, -0.373%.
Turning to `OCCNc1nc(Nc2ccc(Cl)c(Cl)c2)nc2ccccc12`, the inhibition was 102% (active).
The figure for `Cc1ccc(C)c(NC(=O)CN(C)C(=O)COc2ccc3ccccc3c2)c1` is -11.2%; for `CC1=NN(c2ccc(Cl)c(C(=O)O)c2)C(=O)/C1=C/c1ccc(-c2ccccc2[N+](=O)[O-])o1` it is 12.7%; for `Cc1cc(C)c(CN2CCN(C(=O)Cn3ccc(NC(=O)OCc4ccccc4)nc3=O)CC2)c(C)c1` it is -17.4%.
Regarding `N#Cc1nc(-c2cccc3ccccc23)oc1N`, the inhibition was 8.01%.
The figure for `CCOC(=O)c1cnc(-n2nc(C)cc2C)nc1Nc1cccc(C(C)=O)c1` is -9.8%; for `COc1cccc2sc(Nc3nc(C)c(C(C)=O)s3)nc12` it is 17.8%.
As to `CC(=O)N(C1=C(Cl)C(=O)c2ccccc2C1=O)c1ccc(C(=O)O)cc1`, the inhibition was 102% (active).
The figure for `COc1ccc(N(CCC(=O)NCCc2ccccc2)S(=O)(=O)c2ccc(C)cc2C)cc1` is 0.378%; for `COc1ccc(S(=O)(=O)NC(C)C(=O)Nc2cccc([N+](=O)[O-])c2)cc1` (configuration not stated) it is -2.67%; for `CC1Cc2ccccc2N1S(=O)(=O)c1cccc(C(=O)OCC(=O)N2CCOCC2)c1` (configuration not stated) it is -6.52%.
`CSc1nnc(NC(=O)c2nc(S(=O)(=O)Cc3ccc(C)cc3)ncc2Cl)s1`: the inhibition was 104% (active).
With `Clc1ccc(CN2CCN(/N=C/c3cccnc3)CC2)cc1` the figure was 3.75%; with `CSc1nc2ccc(NC(=O)c3c(F)cccc3F)cc2s1`, 4.73%; with `O=C(COC(=O)c1cc(S(=O)(=O)N2CCOCC2)ccc1F)NC1CC1`, -6.89%.
With `CS(=O)(=O)c1ccc(C(=O)NNC(=O)c2cccs2)cc1`, the inhibition was -0.179%.
The figure for `O=C(NN=Cc1ccc(N2CCOCC2)cc1)c1cc2ccccc2cc1O` is 10.1%; for `CC(C)(C)OC(=O)C[C@@H]1C/C=C\C[C@H](CC(=O)N[C@@H](CO)Cc2ccccc2)C(=O)N[C@H](Cc2ccccc2)COC1=O` it is -5.32%; for `Cc1ccc2nc(-c3cccnc3)c(NC3CCCC3)n2c1` it is -4.39%.
With `O=C1/C(=C\c2cccnc2)CN(Cc2ccccc2)C/C1=C\c1cccnc1` the figure was 90.1% (active); with `O=C(Nc1cccc(S(=O)(=O)N2CCCCC2)c1)c1cncc(Br)c1`, -3.28%.
Regarding `CC1CCCCC1NCC(=O)Nc1ccccc1C(=O)Nc1ccccc1` (configuration not stated), the inhibition was -14.1%.
For `O=C(CC1SCCNC1=O)Nc1ccc(Cl)c(Cl)c1` (configuration not stated), the inhibition is -15.9%.
With `CCOC(=O)N1CCN(C(=O)c2ccc(S(=O)(=O)Nc3cccc(C(F)(F)F)c3)cc2)CC1` the figure was 8.22%; with `Clc1cccc(CN2COc3c(cc(Cl)c4cccnc34)C2)c1`, 118% (active); with `O=C(COC(=O)c1ccc(O)cc1O)c1ccc2c(c1)OCCO2`, 8.44%.
The figure for `CC1CCCCN1CCCNc1ccc(C(CC(N)=O)NC(=O)c2ccccc2)cc1[N+](=O)[O-]` (configuration not stated) is 6.07%.
The figure for `COc1cccc(/C=N/NC(=O)c2[nH]nc3c2CCc2ccccc2-3)c1O` is 111% (active); for `O=C1c2ccccc2C(=O)N1CCC#Cc1ccc2cc(C3(O)CCCCC3)oc(=O)c2c1` it is 4.37%; for `COc1ccccc1C(=O)NCC(=O)OCC(=O)NNC(=O)c1ccc(Br)cc1` it is -1.35%.
For `CC(=O)C12CC(C)=C(C)CC1CC1C3CCC4=CC(=O)CCC4(C)C3CCC12C` (configuration not stated), the inhibition is 76.7% (active).
With `C[C@]12C=CC(=O)C=C1CC[C@@H]1[C@@H]2C(=O)C[C@@]2(C)[C@H]1CC[C@]2(O)C(=O)CO` the figure was -3.96% and -10.9%; with `CC1(C)CC[C@]2(C(=O)O)CC[C@]3(C)C(=CCC4[C@@]5(C)CC[C@H](O)C(C)(C)C5[C@H](O)C[C@]43C)[C@@H]2C1` (some centres not stated), -4.41%; with `c1ccc(-c2ccccc2OCCN2CCCCC2)cc1`, 0.336%.
With `CN(Cc1ccccc1)C(=O)COC(=O)/C=C/c1ccc2c(c1)OCO2` the figure was -12%; with `O=C1COc2ccc(C(=O)COC(=O)CCOc3ccccc3)cc2N1`, 0.0702%; with `COc1ccccc1-c1sc2ccccc2c1-c1ccc(Br)nc1`, 31.6%.
With `O=C1NC(=Nc2ccc(Cl)cc2)SC1Cc1cccc(Cl)c1Cl` (configuration not stated) the figure was 76.5% (active).
For `CCOCCn1c(-c2ccccc2)nc2ccccc21`, the inhibition is -0.165%.
With `COc1ccc(C(=O)N2CCN(c3ccc(C(C)=O)cc3F)CC2)cc1S(=O)(=O)NC1CC1` the figure was 1.55%; with `COc1ccccc1-c1sc2ccccc2c1C#CC1(O)CCCCC1`, 105% (active); with `COc1ccc(-c2nc3cnccn3c2NC(C)(C)CC(C)(C)C)cc1O`, 0.145%.
The figure for `CCOc1ccccc1Nc1ccc2nonc2c1[N+](=O)[O-]` is -3.74%.
In the case of `CC(C)Cn1c(N)c(C(=O)NCc2cccs2)c2nc3ccccc3nc21`, the inhibition is 116% (active).
Take `CCOC(=O)[C@H]1[C@H]2COc3ccccc3[C@@H]2N2C(=O)CN(Cc3ccccc3)C(=O)[C@@]12C`: the inhibition is -9.72%.
The figure for `COc1ccccc1C1=CC(=O)CCC1` is -22.3%; for `COc1ccc(Cl)cc1NC(=O)CN1CCN(C(=O)N2CCOCC2)CC1` it is -6.19%; for `CC(NC(=O)COC(=O)c1ccc2ccccc2n1)c1ccccc1` (configuration not stated) it is 2.66%.
Consider `Cc1cccc(NC(=O)CN2CCN(C(=O)C3CCN(C(=O)/C=C/c4ccccc4)CC3)CC2)c1C`, for which the inhibition is -8.71%.
For the compound `COc1cccc(CNC(C)C(=O)Nc2ccc(S(=O)(=O)N3CCCC3)cc2)c1` (configuration not stated), the inhibition is 10.7%.
`CC1(C)CC(=O)c2ccc(O)cc2O1`: the inhibition was 2.93%.
The figure for `CNC[C@H]1Oc2c(NC(=O)C3CCCCC3)cccc2C(=O)N([C@H](C)CO)C[C@@H]1C` is 1.2%; for `Cc1ccc(C)c(S(=O)(=O)N2CCN(c3ncnc4sccc34)CC2)c1` it is 101% (active); for `Fc1ccc(/C=N/Nc2nc(-c3cccnc3)nc3ccccc23)cc1` it is 5.78%.
With `COc1ccc(CCNc2nc(C)cc(C)n2)cc1OC`, the inhibition was -36.8%.
With `O=C1C=C(c2ccc(Cl)cc2)C(=O)N1Nc1ccccc1` the figure was 107% (active).
The figure for `CCOC(=O)c1c(-c2ccccc2)oc2cc(Br)c(O)cc12` is 47.8%.
Consider `O=C(c1ccccc1)N1N=C(c2ccccc2O)CC1c1ccc(Br)cc1` (configuration not stated), for which the inhibition was 8.94%.
For the compound `Cc1ccc(CC(=O)Nc2ccc(S(=O)(=O)N3CCOCC3)cc2)cc1C`, the inhibition was 6.62%.
With `C/C(=N\NC(=S)NC(C)C)c1ccc(C(C)(C)C)cc1` the figure was 77.5% (active).
On to `Cc1cc(OCCN2CCCC2)ccc1C(C)C`, for which the inhibition is 1.11%.
For `COc1ccc(-c2sc3ccccc3c2-c2ccc(OCCN3CCOCC3)cc2)cc1`, the inhibition is 136% (active).
With `CCC(CO)Oc1cc(NC(=O)c2cccc(F)c2)c2ncn(C(C)C)c2c1` (configuration not stated) the figure was -13.2%; with `COc1cc(OC)cc(C(=O)NNC(=O)Cc2cccs2)c1`, -7.32%.
For the compound `CCCc1cc(=O)[nH]c(SCC(=O)Nc2ccc(C(=O)Nc3ccccc3OC)cc2)n1`, the inhibition was -1.96%.
For the compound `COc1cc(OC)cc(C(=O)N[C@H](C(=O)NNC(=O)c2ccc(Br)cc2)C(C)C)c1`, the inhibition is -10.3%.
Regarding `CC1=NN(c2ccccc2)C(=O)C1C(=O)c1ccc([N+](=O)[O-])cc1` (configuration not stated), the inhibition is -1.87%.
With `COc1cc(C=NNC(=O)c2cccnc2)ccc1OC(=O)c1ccccc1F` the figure was -6.57%.
Take `COc1cc(/C=N/O)ccc1OCc1ccc([N+](=O)[O-])cc1`: the inhibition was 1.34%.
As to `O=C(COc1ccc([N+](=O)[O-])cc1Cl)Nc1ccc2[nH]c(=O)[nH]c2c1`, the inhibition was -8.82%.
As for `Cc1ccc(-n2[nH]c(C)c(/C=N/N3C(=O)c4cccc5cccc(c45)C3=O)c2=O)cc1`, the inhibition is 24.4%.
The figure for `COc1cccc(CNc2nc3nc4c(c(=O)n3[nH]2)CCC4)c1` is -11.3%; for `CC(C)Cn1c(SCC(=O)Nc2ccc(Cl)cc2F)nc(O)cc1=O` it is -7.16%.

(Values after PubChem BioAssay AID2717 (Broad Institute, 2010).)
